DAX1 inh-1: inhibits human nuclear receptor DAX1; P51843; HEK293 Gal4-DAX1 luciferase reporter, luminescence; inhibition, % at 6.75 µM; 340,000 tested, 0.99% active; AID 504766;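 active = inhibition above the mean over all tested compounds plus 3 SD, cut at about 4.2% in these data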;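 note: inhibition shows as a rise in luminescence from relieved DAX1 repression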
Target sequence (P51843 207-470 limits assumed): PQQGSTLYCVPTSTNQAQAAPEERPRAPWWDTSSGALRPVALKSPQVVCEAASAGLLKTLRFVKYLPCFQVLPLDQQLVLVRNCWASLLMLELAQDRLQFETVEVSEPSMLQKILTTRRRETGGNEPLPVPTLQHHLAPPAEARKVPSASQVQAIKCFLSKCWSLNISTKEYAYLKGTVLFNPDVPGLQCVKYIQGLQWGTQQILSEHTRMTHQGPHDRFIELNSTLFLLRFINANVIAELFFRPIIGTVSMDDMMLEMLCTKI
AHR activator: activators of human aryl hydrocarbon receptor; P35869; 320,000 tested, 2.5% active; AHR-responsive luciferase reporter cells, luminescence; activation, % at 5 µM; in the data active = activation above about 47%
DAX1 inh-2: DAX1 (NR0B1) inhibition, primary screen; HEK293T StAR-luciferase reporter, SF-1/DAX-1 repression relief; 370,000 tested, 1.1% active; AID 652010; inhibition, % at 6.8 µM;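 active = inhibition above the mean over all tested compounds plus 3 SD, cut at about 3.6% in these data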;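 note: higher inhibition means more luminescence from relief of DAX-1 repression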
hcDAF12 agonist: activators of H. contortus DAF-12 nuclear receptor. HEK293 hcDAF-12 lit1-tk-luc reporter, luminescence; 0% DMSO, 100% Δ7-dafachronic acid. 370,000 tested, 1.4% active. activation, % at 6.8 µM;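 active = activation above the mean of all tested compounds plus 3 SD, cut at about 5.5% in these data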
hgDAF-12 ag: agonists of H. glycines DAF-12 nuclear receptor; activation, % at 6.8 µM; 370,000 tested, 1.8% active; AID 687014; HEK293 GAL4-hgDAF12 UAS-luciferase reporter, agonist luminescence; normalized to butyrate control;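 active = activation above a cutoff set at the mean of all screened compounds plus 3 SD, cut at about 10% in these data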
ssDAF12 agonist: activates DAF-12 receptor from parasite S. stercoralis. HEK293 ssDAF-12/GRIP1 lit1-tk-luc reporter, luminescence; % of 3 µM dafachronic acid response. activation, % at 6.8 µM. 370,000 tested, 1% active;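 active = activation above the mean over all tested compounds plus 3 SD, cut at about 0.9% in these data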
LXR ag: LXR-beta agonism as hcDAF-12 counter-screen; shares compounds with hcDAF12 agonist; 3,400 tested, under 10 active; HEK293 Gal4-LXR tk-luc reporter, luminescence, 24 h; normalized: DMSO 0%, positive control 100%; activation, % at 6.8 µM;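 active = mean percent activation of the reporter above a cutoff set as the average over tested compounds plus their standard deviation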
hcDAF12 conf: confirmation of H. contortus DAF-12 agonists; 3,400 tested, 61% active; activation, % at 6.8 µM; shares compounds with hcDAF12 agonist; HEK293 hcDAF-12 lit1-tk-luc reporter, luminescence; % of Δ7-dafachronic acid response; AID 743032;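 active = mean activation across triplicate tests above the threshold derived from the earlier primary screen, cut at about 5.5% in these data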
Large screens that a line does not name were inactive (follow-up assays come after a bar, where shown). The list is not random: actives were taken first. Their share in the collection is about 5.7%.

CC(=O)Nc1ccc(S(=O)(=O)Nc2nc3ccccc3nc2N2CCc3ccccc3C2)cc1	AHR activator 54, hcDAF12 agonist 11, ssDAF12 agonist 2.2 | LXR ag inactive | hcDAF12 conf 6.7
O=C(Nc1ccc2ccccc2c1)c1ccccc1[N+](=O)[O-]	hcDAF12 agonist 7.9 (no result: AHR activator) | LXR ag inactive | hcDAF12 conf inactive
Cn1cccc1/C=C1\CCc2ccccc2C1=O	hcDAF12 agonist 10 | LXR ag inactive | hcDAF12 conf 11
COCCCNC(=O)C(=O)C1C(=O)Nc2ccccc21 (configuration not stated)	hcDAF12 agonist 11 | LXR ag inactive | hcDAF12 conf inactive
CC(=O)c1ccc(N2CCN(C(=O)c3cc(-c4ccncc4)nc4ccc(Br)cc34)CC2)cc1	none
Oc1c(C=NCc2ccncc2)sc2ccccc12	none (no result: DAX1 inh-1)
O=C(OCc1nc2ccccc2s1)C1CCN(C2=NS(=O)(=O)c3ccccc32)CC1	hcDAF12 agonist 9.7, ssDAF12 agonist 1.4 | LXR ag inactive | hcDAF12 conf 9.6
CN1CCc2c(sc3c2C(=O)NC(/C=C\c2ccccc2)N3)C1 (configuration not stated)	none (no result: DAX1 inh-1)
CC1(C)CC(=O)c2c(oc3cc(O)c(O)cc23)C1	none
O=C(O)C(Cc1c[nH]c2ccccc12)NS(=O)(=O)c1ccc2ccccc2c1 (configuration not stated)	none
O=C(NC1CCCC1)C1CCCN(S(=O)(=O)c2cccc3cccnc23)C1 (configuration not stated)	none
Nc1c(Cl)c(Cl)nc(C(=O)N/N=C/c2ccco2)c1Cl	AHR activator 53, hcDAF12 agonist 6.9 | LXR ag inactive | hcDAF12 conf inactive
O=C(NCc1cccc(Cl)c1)c1cnccn1	none
CCCc1nc2c3ccccc3ccn2c1Cc1cccc(Cl)c1	hcDAF12 agonist 6.7, hgDAF-12 ag 12 (no result: DAX1 inh-1, AHR activator) | LXR ag inactive | hcDAF12 conf 7.1
O=[N+]([O-])c1ccc(-c2ccc(C=Nc3cccc4ccccc34)o2)cc1	hcDAF12 agonist 6.8 | LXR ag inactive | hcDAF12 conf inactive
O=C(c1ccco1)N1CCN(Cc2nc3ccccc3c(=O)n2-c2ccc(F)cc2)CC1	none
Cc1ccc(S(=O)(=O)NCC(=O)N2CCCC2C(=O)O)cc1 (configuration not stated)	none
COc1ccc(CCNC(=O)C2CC(c3ccccc3[N+](=O)[O-])=NO2)cc1 (configuration not stated)	hcDAF12 agonist 7.6, ssDAF12 agonist 1.3 | LXR ag inactive | hcDAF12 conf 6.6
CCC(c1nnnn1Cc1ccco1)N1CCN(C(=O)c2ccco2)CC1 (configuration not stated)	none
CCN1/C(=C(\O)c2ccccc2)C(=O)c2ccccc2S1(=O)=O	none
COc1ccc(N2C(=O)[C@@H]3[C@H](C2=O)[C@H]2C=CC=NN2[C@@H]3C(=O)Nc2ccc(Cl)cc2)cc1	hcDAF12 agonist 6.5 (no result: DAX1 inh-1) | LXR ag inactive | hcDAF12 conf inactive
Fc1cccc(Cc2c(C3CCCCC3)nc3c4ccccc4ccn23)c1	hcDAF12 agonist 8.6 (no result: DAX1 inh-1, AHR activator) | LXR ag inactive | hcDAF12 conf inactive
Cc1cc(O)c(C(=O)/C=C/c2ccccc2O)c(=O)o1	hcDAF12 agonist 6.8 (no result: AHR activator) | LXR ag inactive | hcDAF12 conf inactive
c1cncc(-c2noc(-c3cccc4ccccc34)n2)c1	AHR activator 59, hcDAF12 agonist 7.0, ssDAF12 agonist 1.2 | LXR ag inactive | hcDAF12 conf 16
O=C1Nc2ccccc2OC1CC(=O)N1CCN(c2cccc(C(F)(F)F)c2)CC1 (configuration not stated)	none
Cn1c(C(=O)Nc2ccccc2)cc2sccc21	AHR activator 56.5, hcDAF12 agonist 7.0, hgDAF-12 ag 11.1, ssDAF12 agonist 1.4 | LXR ag inactive | hcDAF12 conf 11.7
COC(=O)c1ccccc1NC(=S)NC(=O)c1ccc(C)cc1	hcDAF12 agonist 7.4 | LXR ag inactive | hcDAF12 conf inactive
O=C(O)c1cc(-c2ccc(-c3ccc(F)cc3)o2)nc2ccccc12	hcDAF12 agonist 12.7, hgDAF-12 ag 11.1 | LXR ag inactive | hcDAF12 conf 6.8
O=C(Nc1cccc(Cl)c1)c1ccc2ncsc2c1	none
CCCCCN1C(=O)/C(=C/c2c(N3CCc4ccccc4C3)nc3ccccn3c2=O)SC1=S	DAX1 inh-1 6.0, hcDAF12 agonist 6.8 | LXR ag inactive | hcDAF12 conf inactive
COc1ccc(-c2cnc(C(O)c3ccc(-c4ccccc4)cc3)[nH]2)cc1 (configuration not stated)	none (no result: DAX1 inh-1, AHR activator)
O=C1OC(c2cc(Br)c(O)c(Br)c2)c2ccccc21 (configuration not stated)	none (no result: AHR activator)
Brc1cccc(-c2nc3c4ccccc4ccn3c2Cc2ccccc2)c1	hcDAF12 agonist 7.2, ssDAF12 agonist 1.0 (no result: DAX1 inh-1, AHR activator) | LXR ag inactive | hcDAF12 conf 7.4
Cc1c(S(=O)(=O)N2CCCC2)c(=O)n(C)c(=O)n1C	none
Nc1c(C(=O)O)sc2nc3c(cc12)CCCC3	none (no result: DAX1 inh-1)
COc1cc2c(cc1OC)C(c1ccccc1)=NCC2	hcDAF12 agonist 7.8 | LXR ag inactive | hcDAF12 conf inactive
Cc1cc(=O)oc2cc(NC(=O)c3ccccc3OC(F)F)ccc12	hcDAF12 agonist 7.3, ssDAF12 agonist 1.6 | LXR ag inactive | hcDAF12 conf 9.6
CCOc1nc(Nc2ccc(Cl)cc2)nc(OCC)n1	none
COCCCn1c(SCc2nc3ccccc3c(=O)[nH]2)nc2ccccc2c1=O	none
Cc1ccccc1Cn1c(-c2ccc(=O)[nH]c2)nc2ccccc21	none
O=C(CSc1nnc(-c2ccc(Br)cc2)o1)Nc1cccc2ccccc12	none
Cc1n[nH]c(C)c1S(=O)(=O)N1CCN(S(=O)(=O)c2ccccc2C#N)CC1	none
COc1cccc(CNc2ncnc3ccc(-c4c(C)noc4C)cc23)c1	none
CN(C)c1ccc(-c2nnc(-c3ccccc3F)o2)cc1	AHR activator 63.0, hcDAF12 agonist 10.2, hgDAF-12 ag 13.0 | LXR ag inactive | hcDAF12 conf 6.5
Cc1ccc(NC(=O)c2sc3nc(C)cc(C)c3c2N)cc1	hcDAF12 agonist 7.8, hgDAF-12 ag 12 | LXR ag inactive | hcDAF12 conf 9.3
O=C(Nc1ccc(Cl)cc1)[C@@H]1[C@@H]2C(=O)N(c3cccc(F)c3)C(=O)[C@@H]2[C@H]2C=CC=NN21	none
O=C(O)c1ccccc1SCc1nc2ccccn2c1Br	none
